These results are taken from PubChem BioAssay (Tox21).

A number with no mark means an inactive call. Results filed as inconclusive are left out. A call without a number means that no potency is given here. The source made the active and inactive calls. Calls come from the whole dose curve; as a rule, active = well fitted curve in the direction sought with a large enough effect in the repeat runs; inconclusive = weak or mixed curves; inactive = no such curve, though single readings can be large; an effect the other way counts as inactive or inconclusive.

One experiment in a line: Caspase-3/7 induction in CHO-K1 cells by small molecules, qHTS cell viability counter screen (AID 1346979). Note: nearly all actives have a fitted effect of over 35% in size. Note: potency is the fitted concentration of half-maximal effect. The note with it: CellTiter-Fluor fluorescence, 17 h; series mostly up to 92.4 µM. The method, boiled down: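 Cytotoxicity counter screen: CellTiter-Fluor added to compound-treated wild-type CHO-K1 cells at 16 h (37C, 5% CO2), fluorescence measured 1 h later; same wells as caspase-3/7 measurement.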
A general note: In qHTS, concentration-response curves come from the screen itself.
`Cc1ccccc1N=C(N)N=C(N)N`: the Potency entry is “inactive”. `FB(F)F`: the Potency result is “inactive”.

Turning to `CCCC(=O)O[C@]1(C(=O)CC)CC[C@H]2[C@@H]3CCC4=CC(=O)CC[C@]4(C)[C@H]3[C@@H](O)C[C@@]21C`, the Potency entry was “inactive”.

For the compound `CCO[Si](OCC)(OCC)c1ccccc1`, the Potency result was “inactive”. On the same count and under the same terms, the same measure for `Cc1cccc(C)c1NC(=O)CC12CCCN1CCC2`: “inactive”.

As for `O=S(=O)(O)c1cc(O)c(O)c(S(=O)(=O)O)c1`, the Potency entry is “inactive”. In the case of `CC(C)C1CCC(O)CC1` (centres undefined), the Potency entry is “inactive”. Regarding `CC1=NN(c2cc(S(=O)(=O)O)ccc2Cl)C(=O)C1N=Nc1ccccc1` (centres undefined), the Potency is 54.5 µM (active). Regarding `CC12CCC(C(=O)C1=O)C2(C)C` (centres undefined), the Potency result is “inactive”. `C=CN1CCCCCC1=O`: the Potency result was “inactive”. As to `CCCCCCCCCCCCCCCCCCO`, the Potency entry is “inactive”. As to `CC(C)C(=O)OC(=O)C(C)C`, the Potency entry is “inactive”. As for `[O-][n+]1cccc(CO)c1`, the Potency result was “inactive”. In the case of `CCCCCC(=O)OCCc1ccccc1`, the Potency result is “inactive”. Consider `CC(=O)NC(=O)c1ccccc1O`, for which the Potency result is “inactive”. The same measure, in the same setting: the same measure for `COc1cc(C(=O)OC(COCCC(C)C)CN2CCOCC2)cc(OC)c1OC` (centres undefined): “inactive”; for `CO[Si](C)(OC)c1ccccc1`: “inactive”.

As to `C=COC(=O)C(C)(CC)CCC(C)C` (centres undefined), the Potency entry was “inactive”.

In the case of `C=C[Si](OC(C)=O)(OC(C)=O)OC(C)=O`, the Potency result was “inactive”. Consider `COc1c(N2CCNC(C)C2)c(F)cc2c(=O)c(C(=O)O)cn(C3CC3)c12` (centres undefined), for which the Potency result is “inactive”. With `CC1(C)OC[C@@H](COC(=O)CCc2ccc(OC[C@@H](O)CNCCNC(=O)N3CCOCC3)cc2)O1`, the Potency result was “inactive”. Same read-out and setting: the same measure for `C=CC(C)(CCC=C(C)C)OC(=O)CC` (centres undefined): “inactive”; for `c1ccc(Cc2ccccc2)cc1`: “inactive”; for `CC(C)(C#N)Nc1nc(Cl)nc(NC2CC2)n1`: “inactive”.

As for `C=C(C)C(=O)OCC1CCCO1` (centres undefined), the Potency result is “inactive”. As for `CC(=O)Nc1ccc(OCC(O)CNC(C)C)cc1` (centres undefined), the Potency entry was “inactive”.

For `CN(C)[C@@H]1C(=O)C(C(=O)NCN2CCCC2)=C(O)[C@@]2(O)C(=O)C3=C(O)c4c(O)cccc4[C@@](C)(O)C3C[C@@H]12` (some centres undefined), the Potency entry was “inactive”. Turning to `COc1cc(C(=O)NCc2ccc(OCCN(C)C)cc2)cc(OC)c1OC`, the Potency result was “inactive”. As to `CCCC(C)C(=O)OCC` (centres undefined), the Potency result is “inactive”. Take `CCCCOC(=O)CCC(C)=O`: the Potency entry is “inactive”. On the same count and under the same terms, the same measure for `CC(C#N)(CCC(=O)O)N=NC(C)(C#N)CCC(=O)O` (centres undefined): “inactive”; for `O=S(=O)(O)c1cccc2ccccc12`: “inactive”. As to `CN(C)C(=O)Oc1cccc([N+](C)(C)C)c1`, the Potency result is “inactive”.

Consider `CC(=O)N[C@H]1[C@H]([C@H](O)[C@H](O)CO)OC(C(=O)O)=C[C@@H]1N=C(N)N`, for which the Potency entry is “inactive”. On to `CCN[C@@H]1C[C@H](N)[C@@H](OC2OC(CN)=CCC2N)[C@H](O)[C@H]1O[C@H]1OC[C@](C)(O)[C@H](NC)[C@H]1O` (some centres undefined), for which the activity change, negative = cytotoxicity was 2.16% [at 0.349 µM]. For the compound `C=CC(=O)OCCCl`, the Potency result is “inactive”. The same measure, in the same setting: then `CCCc1nn(C)c2c(=O)[nH]c(-c3cc(S(=O)(=O)N4CCN(C)CC4)ccc3OCC)nc12`, with “inactive”; and `C[N+]12CCC(CC1)C(OC(=O)C(O)(c1ccccc1)c1ccccc1)C2` (centres undefined), with “inactive”.

The nature of a further experiment: Caspase-3/7 induction in CHO-K1 cells by small molecules, qHTS assay (AID 1346980). Note: nearly all actives have a fitted effect of over 15% in size. The note with it: CHO-K1 caspase-3/7 induction, Caspase-Glo luminescence, 17 h; series mostly up to 92.4 µM. The essentials: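 Luminescent Caspase-Glo 3/7 read (30min, room temperature) quantified apoptosis induction. Cells were wild-type CHO-K1, treated with compound for 17hr at 37 C and 5% CO2.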
As for `Cc1ccccc1N=C(N)N=C(N)N`, the outcome was inactive. Regarding `FB(F)F`, the call was inactive. As to `CCCC(=O)O[C@]1(C(=O)CC)CC[C@H]2[C@@H]3CCC4=CC(=O)CC[C@]4(C)[C@H]3[C@@H](O)C[C@@]21C`, the result was inactive. With `CCO[Si](OCC)(OCC)c1ccccc1`, the outcome was inactive. For the compound `Cc1cccc(C)c1NC(=O)CC12CCCN1CCC2`, the compound was classed as inactive. On the same count and under the same terms, the same measure for `O=S(=O)(O)c1cc(O)c(O)c(S(=O)(=O)O)c1`: “inactive”; for `CC(C)C1CCC(O)CC1` (centres undefined): “inactive”; for `CC1=NN(c2cc(S(=O)(=O)O)ccc2Cl)C(=O)C1N=Nc1ccccc1` (centres undefined): “inactive”.

As to `CC12CCC(C(=O)C1=O)C2(C)C` (centres undefined), the compound was classed as inactive.

Take `C=CN1CCCCCC1=O`: the compound was called inactive. Same read-out and setting: the same measure for `CCCCCCCCCCCCCCCCCCO`: “inactive”; for `CC(C)C(=O)OC(=O)C(C)C`: “inactive”; for `[O-][n+]1cccc(CO)c1`: “inactive”. Consider `CCCCCC(=O)OCCc1ccccc1`, for which the result was inactive. As for `CC(=O)NC(=O)c1ccccc1O`, the result was inactive. Consider `COc1cc(C(=O)OC(COCCC(C)C)CN2CCOCC2)cc(OC)c1OC` (centres undefined), for which the compound was classed as inactive. Regarding `CO[Si](C)(OC)c1ccccc1`, the result was inactive. As to `C=COC(=O)C(C)(CC)CCC(C)C` (centres undefined), the result was inactive. In the case of `C=C[Si](OC(C)=O)(OC(C)=O)OC(C)=O`, the result was inactive. Same read-out and setting: then `COc1c(N2CCNC(C)C2)c(F)cc2c(=O)c(C(=O)O)cn(C3CC3)c12` (centres undefined), with “inactive”; and `CC1(C)OC[C@@H](COC(=O)CCc2ccc(OC[C@@H](O)CNCCNC(=O)N3CCOCC3)cc2)O1`, with “inactive”. For `C=CC(C)(CCC=C(C)C)OC(=O)CC` (centres undefined), the outcome was inactive. With `c1ccc(Cc2ccccc2)cc1`, the outcome was inactive.

With `CC(C)(C#N)Nc1nc(Cl)nc(NC2CC2)n1`, the call was inactive. Same read-out and setting: then `C=C(C)C(=O)OCC1CCCO1` (centres undefined), with “inactive”; and `CN(C)[C@@H]1C(=O)C(C(=O)NCN2CCCC2)=C(O)[C@@]2(O)C(=O)C3=C(O)c4c(O)cccc4[C@@](C)(O)C3C[C@@H]12` (some centres undefined), with “inactive”. On to `COc1cc(C(=O)NCc2ccc(OCCN(C)C)cc2)cc(OC)c1OC`, for which the compound was called inactive. Same read-out and setting: the same measure for `CCCC(C)C(=O)OCC` (centres undefined): “inactive”. The same measure, in the same setting: then `CCCCOC(=O)CCC(C)=O`, with “inactive”; and `CC(C#N)(CCC(=O)O)N=NC(C)(C#N)CCC(=O)O` (centres undefined), with “inactive”.

On to `O=S(=O)(O)c1cccc2ccccc12`, for which the call was inactive. Take `CN(C)C(=O)Oc1cccc([N+](C)(C)C)c1`: the result was inactive.

Regarding `CC(=O)N[C@H]1[C@H]([C@H](O)[C@H](O)CO)OC(C(=O)O)=C[C@@H]1N=C(N)N`, the result was inactive. As to `CCN[C@@H]1C[C@H](N)[C@@H](OC2OC(CN)=CCC2N)[C@H](O)[C@H]1O[C@H]1OC[C@](C)(O)[C@H](NC)[C@H]1O` (some centres undefined), the caspase-3/7 activation was -0.394% [at 0.349 µM]. As for `CCCc1nn(C)c2c(=O)[nH]c(-c3cc(S(=O)(=O)N4CCN(C)CC4)ccc3OCC)nc12`, the result was inactive. Take `C[N+]12CCC(CC1)C(OC(=O)C(O)(c1ccccc1)c1ccccc1)C2` (centres undefined): the compound was called inactive.
